# Measurements from PubChem BioAssay.
# Active and inactive are the calls of the source. Unless noted, the rule behind the calls is not given here.
# Assays:
# [1] = compounds binding Alexa647 anti-His antibody – biochemical, small-molecule microarray, 635 nm fluorescence, artefact control for SMM control protein annotation, primary screen (AID 1128); conditions: higher = more signal;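 note: score merges feature fluorescence with signal-to-noise for each printed compound spot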
# [2] = test system: Human papillomavirus type 1a E7 protein (residues 1-88); assay: HPV1a E7 small-molecule binders, primary screen, biochemical, small-molecule microarray, residues 1-88, 635 nm (AID 1129); conditions: small-molecule microarray binding, fluorescence 635 nm; higher = more signal
# [3] = molecular target: Focal adhesion kinase 1 (Homo sapiens) (UniProt Q05397); assay: PTK2 protein binding on printed compound slides – biochemical, small-molecule microarray, 635/667 nm fluorescence, BSA, DTT, primary screen (AID 1130); conditions: 635 nm fluorescence, higher = more signal;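 note: composite of spot emission at 667 nm and signal to noise over triplicate slides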
# [4] = test system: Fibrinogen (Alexa647-labelled); assay: Alexa647-fibrinogen binding to printed small molecules – biochemical, small-molecule microarray, 635/667 nm fluorescence, artefact control for SMM control-protein annotation, profiling panel (AID 1131); conditions: fibrinogen-A647 binding fluorescence, higher = more signal;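 note: z-score merges 667 nm fluorescence with per-spot signal-to-noise over triplicate slides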
# [5] = molecular target: Follistatin (Homo sapiens) (UniProt P19883); assay: FST protein binding to printed compounds – biochemical, small-molecule microarray, 635/667 nm fluorescence, primary screen (AID 1132); conditions: 635 nm fluorescence, higher = more signal
# [6] = molecular target: Fibroblast growth factor 2 (Homo sapiens) (UniProt P09038); assay: basic fibroblast growth factor binding to printed compounds – biochemical, small-molecule microarray, 635/667 nm fluorescence, primary screen (AID 1133); conditions: FGF2, fluorescence 635/667, higher = more signal
# [7] = JC-1 mitochondrial potential readout, lung cancer cells – cell-based, A549, JC-1 fluorescence, basal, 24 h, 100 nL, profiling panel (AID 1138); conditions: higher = more signal;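 note: A549 lung adenocarcinoma cells under basal conditions with no added stimulus; test concentration not given here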
# [8] = test system: Lefty1; assay: Lefty1 protein binding to printed compounds – biochemical, small-molecule microarray, 635/667 nm fluorescence, primary screen (AID 1139); conditions: fluorescence 635/667, higher = more signal
# [9] = test system: wheat germ agglutinin (Triticum aestivum), Alexa647-labelled; assay: Alexa647-WGA lectin binding to printed small molecules – biochemical, small-molecule microarray, 635/667 nm fluorescence, artefact control for SMM control-protein annotation, profiling panel (AID 1140); conditions: WGA-A647 binding, 635 nm fluorescence, higher = more signal;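 note: score merges 667 nm feature emission with signal to noise over triplicate slides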
# [10] = molecular target: Luciferin 4-monooxygenase (Photinus pyralis) (UniProt P08659); assay: inhibition of purified Photinus pyralis luciferase – biochemical, luminescence, purified enzyme, 2006 set, primary screen (AID 1141); conditions: purified firefly luciferase, SteadyGlo luminescence, 30 min; higher = more signal, called active from +8 up or from −8 down;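 note: cell-free assay with purified firefly luciferase at 100 ng per well in PBS; test concentration not given here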
# [11] = test system: Wnt5a (protein binding on small-molecule microarray); assay: small molecules binding Wnt5a protein – biophysical, small-molecule microarray, 635/667 nm fluorescence, primary screen (AID 1142); conditions: 635 nm fluorescence, higher = more signal;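 note: fluorescence read at 667 nm with signal to noise per printed feature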
# [12] = ATP-based viability of Huh7 replicon cells – cell-based, CellTiter-Glo luminescence, basal, 48 h, cytotoxicity control for HCV replication inhibitor project, primary screen (AID 1143); conditions: higher = more signal, called active from +8 up or from −8 down;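 note: Huh7 hepatoma cells carrying a hepatitis C replication reporter with no stimulus; test concentration not given here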
# [13] = Pseudomonas biofilm growth suppression – PAO1 strain, BacTiter-Glo luminescence, LB-PBS, primary screen (AID 1144); conditions: P. aeruginosa PAO1 biofilm, 12 h, higher = more signal
# [14] = basal CRE-LacZ reporter activity in PC12 – cell-based, unstimulated, primary screen (AID 1145); conditions: no forskolin, luminescence, 4.5 h, higher = more signal, called active from +8 up or from −8 down
# [15] = forskolin-driven CRE-LacZ activity in PC12 – cell-based, CRE-LacZ reporter, forskolin-stimulated, primary screen (AID 1146); conditions: luminescence, 4.5 h, higher = more signal, called active from +8 up or from −8 down;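 note: PC12 cells with 6xCRE LacZ reporter stimulated by forskolin 10 µM; beta-galactosidase reporter signal reflecting CREB driven transcription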
# [16] = molecular target: Streptavidin (Streptomyces avidinii) (UniProt P22629); assay: compounds binding control protein streptavidin – biophysical, small-molecule microarray, 635/667 nm fluorescence, artefact control for SMM compound annotation, primary screen (AID 1147); conditions: higher = more signal;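 note: signal reflects streptavidin binding to arrayed compounds as a control protein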
# [17] = probe aInhba binding on compound microarray – biochemical, small-molecule microarray, 635/667 nm fluorescence, primary screen (AID 1148); conditions: higher = more signal;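 note: score merges 667nm spot fluorescence with signal-to-noise for antibody binding to printed compounds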
# [18] = molecular target: Torsin-1A (Homo sapiens) (UniProt O14656); assay: TOR1A wild-type binding on microarray – cell lysate, small-molecule microarray, lysate, 635/667 nm, primary screen (AID 1149); conditions: COS7 hTOR1A-WT lysate, 635 nm fluorescence, higher = more signal
# [19] = molecular target: Torsin-1A (Homo sapiens) (UniProt O14656); assay: torsin A mutant lysate binding on microarrays – cell lysate, small-molecule microarray, COS7 lysate, 635/667 nm fluorescence, primary screen (AID 1150); conditions: COS7 hTOR1A mutant lysate, 635 nm fluorescence, higher = more signal;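 note: score pools 667 nm emission and signal to noise measuring lysate protein binding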
# [20] = test system: Sonic hedgehog protein (Shh); assay: Sonic hedgehog microarray binding compounds – biochemical, small-molecule microarray, 635/667 nm fluorescence, primary screen (AID 1151); conditions: 635 nm fluorescence, higher = more signal;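 note: Shh protein binding to compounds spotted on small-molecule microarray slides; score combines spot fluorescence intensity with signal-to-noise across triplicate slides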
# Torsin-1A (Homo sapiens), sequence (O14656 whole entry, looked up): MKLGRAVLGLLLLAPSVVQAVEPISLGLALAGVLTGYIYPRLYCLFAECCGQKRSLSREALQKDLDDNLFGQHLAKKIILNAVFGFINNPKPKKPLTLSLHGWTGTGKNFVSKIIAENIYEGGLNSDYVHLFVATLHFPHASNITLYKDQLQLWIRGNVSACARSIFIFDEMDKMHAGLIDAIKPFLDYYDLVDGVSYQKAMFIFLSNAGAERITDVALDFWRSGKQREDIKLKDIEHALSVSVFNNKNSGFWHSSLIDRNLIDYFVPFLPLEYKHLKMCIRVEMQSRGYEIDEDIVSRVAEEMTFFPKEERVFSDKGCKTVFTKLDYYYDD
# Follistatin (Homo sapiens), sequence (P19883 whole entry, looked up): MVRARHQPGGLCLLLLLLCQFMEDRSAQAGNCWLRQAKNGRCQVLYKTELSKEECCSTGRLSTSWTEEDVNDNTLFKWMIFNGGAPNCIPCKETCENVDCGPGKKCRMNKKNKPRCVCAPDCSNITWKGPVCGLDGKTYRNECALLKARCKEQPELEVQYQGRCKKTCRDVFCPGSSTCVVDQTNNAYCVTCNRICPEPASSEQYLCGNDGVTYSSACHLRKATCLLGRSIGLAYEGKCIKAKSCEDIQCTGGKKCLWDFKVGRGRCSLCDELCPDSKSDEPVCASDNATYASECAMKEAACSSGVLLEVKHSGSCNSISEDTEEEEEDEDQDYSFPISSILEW
# Fibroblast growth factor 2 (Homo sapiens), sequence (P09038 whole entry, looked up): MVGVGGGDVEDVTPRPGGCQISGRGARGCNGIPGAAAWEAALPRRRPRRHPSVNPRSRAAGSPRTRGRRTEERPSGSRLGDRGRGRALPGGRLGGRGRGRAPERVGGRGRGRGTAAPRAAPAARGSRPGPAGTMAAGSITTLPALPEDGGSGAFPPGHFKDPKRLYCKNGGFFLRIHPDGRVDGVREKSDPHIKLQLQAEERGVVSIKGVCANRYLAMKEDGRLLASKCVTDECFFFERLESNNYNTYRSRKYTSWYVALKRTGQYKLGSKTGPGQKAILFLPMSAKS
# Luciferin 4-monooxygenase (Photinus pyralis), sequence (P08659 whole entry, looked up): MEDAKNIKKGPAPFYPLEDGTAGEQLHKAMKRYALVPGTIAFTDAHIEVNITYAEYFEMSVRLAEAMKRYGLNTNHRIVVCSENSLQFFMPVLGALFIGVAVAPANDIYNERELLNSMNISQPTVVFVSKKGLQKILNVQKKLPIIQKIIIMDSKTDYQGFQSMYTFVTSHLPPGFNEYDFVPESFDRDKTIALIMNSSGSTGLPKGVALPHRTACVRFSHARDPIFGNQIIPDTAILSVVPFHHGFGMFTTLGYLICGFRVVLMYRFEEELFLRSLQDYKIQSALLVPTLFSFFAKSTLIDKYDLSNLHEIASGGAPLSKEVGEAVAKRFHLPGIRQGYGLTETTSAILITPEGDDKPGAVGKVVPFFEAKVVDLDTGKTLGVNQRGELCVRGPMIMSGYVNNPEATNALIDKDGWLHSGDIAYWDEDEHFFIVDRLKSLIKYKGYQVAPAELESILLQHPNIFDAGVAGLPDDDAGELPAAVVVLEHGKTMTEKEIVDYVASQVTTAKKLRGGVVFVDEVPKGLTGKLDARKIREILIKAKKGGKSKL
# Streptavidin (Streptomyces avidinii), sequence (P22629 whole entry, looked up): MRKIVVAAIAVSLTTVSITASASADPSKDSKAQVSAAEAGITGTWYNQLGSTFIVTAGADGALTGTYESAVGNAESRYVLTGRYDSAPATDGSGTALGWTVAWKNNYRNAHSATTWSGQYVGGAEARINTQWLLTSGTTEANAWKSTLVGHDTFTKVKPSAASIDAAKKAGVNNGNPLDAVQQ
# Focal adhesion kinase 1 (Homo sapiens), sequence (Q05397 whole entry, looked up): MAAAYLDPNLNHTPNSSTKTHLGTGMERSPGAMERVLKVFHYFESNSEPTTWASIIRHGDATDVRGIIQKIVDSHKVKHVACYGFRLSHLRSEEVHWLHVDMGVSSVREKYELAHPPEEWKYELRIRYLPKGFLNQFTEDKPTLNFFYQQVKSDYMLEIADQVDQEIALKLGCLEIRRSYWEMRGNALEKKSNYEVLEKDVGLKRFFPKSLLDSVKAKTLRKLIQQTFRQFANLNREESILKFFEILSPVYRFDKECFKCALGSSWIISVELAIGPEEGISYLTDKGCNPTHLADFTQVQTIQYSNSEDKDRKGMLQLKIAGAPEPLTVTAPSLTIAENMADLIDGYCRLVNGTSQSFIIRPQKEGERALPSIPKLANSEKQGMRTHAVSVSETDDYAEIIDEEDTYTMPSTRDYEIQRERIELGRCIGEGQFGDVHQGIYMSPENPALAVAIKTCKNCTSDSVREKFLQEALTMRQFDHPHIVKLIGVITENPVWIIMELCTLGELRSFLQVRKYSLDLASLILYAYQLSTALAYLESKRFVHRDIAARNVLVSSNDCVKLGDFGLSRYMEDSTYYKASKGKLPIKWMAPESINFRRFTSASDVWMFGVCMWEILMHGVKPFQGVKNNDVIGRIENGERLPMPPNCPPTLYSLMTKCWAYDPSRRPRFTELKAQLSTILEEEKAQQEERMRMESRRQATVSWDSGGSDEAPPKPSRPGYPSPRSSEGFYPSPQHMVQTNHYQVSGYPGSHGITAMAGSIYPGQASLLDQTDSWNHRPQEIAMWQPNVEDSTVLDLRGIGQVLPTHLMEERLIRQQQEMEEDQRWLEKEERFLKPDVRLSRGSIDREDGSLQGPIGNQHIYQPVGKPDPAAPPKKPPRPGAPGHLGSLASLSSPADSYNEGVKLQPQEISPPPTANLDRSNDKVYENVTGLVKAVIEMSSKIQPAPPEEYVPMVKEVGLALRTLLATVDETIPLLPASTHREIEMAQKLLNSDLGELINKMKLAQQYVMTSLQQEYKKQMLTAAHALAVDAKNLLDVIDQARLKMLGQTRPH
smiles,measurement,setting,value
CCC[C@@H]1C[C@@]1(CCC)[C@@H](NC(=O)c1ccccc1)c1cccc(Cl)c1,composite z-score,[1],1.52
same,composite z-score,[2],1.17
same,composite z-score,[3],0.535
same,composite z-score,[4],0.596
same,composite z-score,[5],0.219
same,composite z-score,[6],-0.331
same,z-score,[7],0.349
same,composite z-score,[8],-0.544
same,composite z-score,[9],1.11
same,z-score,[10],0.841 (inactive)
same,composite z-score,[11],2.05
same,z-score,[12],-0.246 (inactive)
same,z-score,[13],0.0208 (inactive)
same,z-score,[14],0.776 (inactive)
same,z-score,[15],0.485 (inactive)
same,composite z-score,[16],2.17
same,composite z-score,[17],1.32
same,composite z-score,[18],0.0875
same,composite z-score,[19],0.512
same,composite z-score,[20],-1.33
CCCc1cc2c(n1Cc1cc(F)cc(F)c1)C(C)C1CN(C(=O)c3ccccc3)C(C)(C(=O)OC)C21 (stereo not given),composite z-score,[1],2.15
same,composite z-score,[2],1.24
same,composite z-score,[3],2.09
same,composite z-score,[4],0.982
same,composite z-score,[5],0.542
same,composite z-score,[6],-0.48
same,z-score,[7],1.24
same,composite z-score,[8],-0.311
same,composite z-score,[9],1.01
same,z-score,[10],-1.15 (inactive)
same,composite z-score,[11],0.239
same,z-score,[12],-2.5 (inactive)
same,z-score,[13],0.335 (inactive)
same,z-score,[14],0.587 (inactive)
same,z-score,[15],1.31 (inactive)
same,composite z-score,[16],1.4
same,composite z-score,[17],0.786
same,composite z-score,[18],0.361
same,composite z-score,[19],1.58
same,composite z-score,[20],-0.236
CC1CC/C=C\[C@H]2OC34C=CCN(C(C)(C)C)C(=O)[C@H]3N(C(C)CO)C(=O)[C@@H]4C2C(=O)O1 (stereo not given in full),composite z-score,[1],-1.63
same,composite z-score,[2],-2.07
same,composite z-score,[3],-0.9
same,composite z-score,[4],-2.02
same,composite z-score,[5],-0.397
same,composite z-score,[6],-0.121
same,z-score,[7],0.348
same,composite z-score,[8],-0.248
same,composite z-score,[9],-1.61
same,z-score,[10],-0.694 (inactive)
same,composite z-score,[11],-0.273
same,z-score,[12],0.4 (inactive)
same,z-score,[13],1.01 (inactive)
same,z-score,[14],-0.22 (inactive)
same,z-score,[15],0.826 (inactive)
same,composite z-score,[16],-1.3
same,composite z-score,[17],-0.128
same,composite z-score,[18],-0.468
same,composite z-score,[19],-0.441
same,composite z-score,[20],0.622
COCC(=C=CC[C@@H](O)c1cccc(OCCO)c1)C[C@@H](O)c1ccccn1,composite z-score,[1],-0.252
same,composite z-score,[2],0.467
same,composite z-score,[3],-0.32
same,composite z-score,[4],0.263
same,composite z-score,[5],0.868
same,composite z-score,[6],0.392
same,z-score,[7],1.53
same,composite z-score,[8],1.24
same,composite z-score,[9],0.0688
same,z-score,[10],-1.16 (inactive)
same,composite z-score,[11],0.0068
same,z-score,[12],0.0726 (inactive)
same,z-score,[13],0.786 (inactive)
same,z-score,[14],0.378 (inactive)
same,z-score,[15],-1.16 (inactive)
same,composite z-score,[16],-0.229
same,composite z-score,[17],-0.0403
same,composite z-score,[18],0.839
same,composite z-score,[19],0.344
same,composite z-score,[20],1.29
O=C1O[C@@H](c2ccccc2)[C@@H](c2ccccc2)N2[C@@H](c3ccccc3OCCO)[C@]3(C(=O)Nc4ccccc43)[C@@H](C(=O)Nc3nc4ccccc4s3)[C@H]12,composite z-score,[1],0.858
same,composite z-score,[2],1.23
same,composite z-score,[3],0.467
same,composite z-score,[4],0.865
same,composite z-score,[5],0.778
same,composite z-score,[6],0.188
same,z-score,[7],-2
same,composite z-score,[8],1.62
same,composite z-score,[9],1.17
same,z-score,[10],-0.237 (inactive)
same,composite z-score,[11],0.371
same,z-score,[12],-5.91 (inactive)
same,z-score,[13],-0.311 (inactive)
same,z-score,[14],0.568 (inactive)
same,z-score,[15],3.07 (inactive)
same,composite z-score,[16],1.9
same,composite z-score,[17],0.286
same,composite z-score,[18],0.469
same,composite z-score,[19],0.972
same,composite z-score,[20],2.03
